Data from article PMC11006913.
Substitutions are numbered along the chain they refer to.

What was measured:
Assay in all cases: PBM; 200 nM protein, PBS
Details in all cases: dsDNA, one strand shown
SIX6 [1] = biological target: T1, SIX6 (Homo sapiens, UniProt O95475 114-200, L167I)
T1 sequence: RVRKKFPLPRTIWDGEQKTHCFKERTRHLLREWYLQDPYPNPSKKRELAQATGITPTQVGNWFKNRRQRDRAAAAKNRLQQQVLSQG

SIX6 [2] = biological target: T2, SIX6 (Homo sapiens, UniProt O95475 114-200, L143V)
T2 sequence: T1 sequence with L30V, I54L

SIX6 [3] = biological target: T3, SIX6 (Homo sapiens, UniProt O95475 114-200, H141N)
T3 sequence: T1 sequence with H28N, I54L

SIX6 [4] = biological target: T4, SIX6 (Homo sapiens, UniProt O95475 114-200, T165P)
T4 sequence: T1 sequence with T52P, I54L

SIX6 [5] = biological target: T5, SIX6 (Homo sapiens, UniProt O95475 114-200, L167M)
T5 sequence: T1 sequence with I54M

SIX6 [6] = biological target: T6, SIX6 (Homo sapiens, UniProt O95475 114-200, L143M)
T6 sequence: T1 sequence with L30M, I54L

SIX6 [7] = biological target: T7, SIX6 (Homo sapiens, UniProt O95475 114-200, L143I)
T7 sequence: T1 sequence with L30I, I54L

SIX6 [8] = biological target: T8, SIX6 (Homo sapiens, UniProt O95475 114-200, T165G)
T8 sequence: T1 sequence with T52G, I54L

SIX6 [9] = biological target: T9, SIX6 (Homo sapiens, UniProt O95475 114-200, T139Q)
T9 sequence: T1 sequence with T26Q, I54L

SIX6 [10] = biological target: T10, SIX6 (Homo sapiens, UniProt O95475 114-200, T165A)
T10 sequence: T1 sequence with T52A, I54L

SIX6 [11] = biological target: T11, SIX6 (Homo sapiens, UniProt O95475 114-200, L167V)
T11 sequence: T1 sequence with I54V

SIX6 [12] = biological target: T12, SIX6 (Homo sapiens, UniProt O95475 114-200)
T12 sequence: T1 sequence with I54L

SIX6 [13] = biological target: T13, SIX6 (Homo sapiens, UniProt O95475 114-200, T165I)
T13 sequence: T1 sequence with T52I, I54L

AGGTGGGC
binding signal (SIX6 [1]): 8.98 upbm affinity estimate (log intensity, higher = more binding, comparable within an allelic series)
binding signal (SIX6 [2]): 8.85 upbm affinity estimate (log intensity, higher = more binding, comparable within an allelic series)
binding signal (SIX6 [3]): 8.88 upbm affinity estimate (log intensity, higher = more binding, comparable within an allelic series)
binding signal (SIX6 [4]): 8.89 upbm affinity estimate (log intensity, higher = more binding, comparable within an allelic series)
binding signal (SIX6 [5]): 8.86 upbm affinity estimate (log intensity, higher = more binding, comparable within an allelic series)
binding signal (SIX6 [6]): 8.93 upbm affinity estimate (log intensity, higher = more binding, comparable within an allelic series)
binding signal (SIX6 [7]): 8.92 upbm affinity estimate (log intensity, higher = more binding, comparable within an allelic series)
binding signal (SIX6 [8]): 8.98 upbm affinity estimate (log intensity, higher = more binding, comparable within an allelic series)
binding signal (SIX6 [9]): 9.06 upbm affinity estimate (log intensity, higher = more binding, comparable within an allelic series)
binding signal (SIX6 [10]): 8.91 upbm affinity estimate (log intensity, higher = more binding, comparable within an allelic series)
binding signal (SIX6 [11]): 8.91 upbm affinity estimate (log intensity, higher = more binding, comparable within an allelic series)
binding signal (SIX6 [12]): 8.91 upbm affinity estimate (log intensity, higher = more binding, comparable within an allelic series)
binding signal (SIX6 [13]): 8.94 upbm affinity estimate (log intensity, higher = more binding, comparable within an allelic series)

GCCGCGGC
binding signal (SIX6 [1]): 9.02 upbm affinity estimate (log intensity, higher = more binding, comparable within an allelic series)
binding signal (SIX6 [2]): 8.88 upbm affinity estimate (log intensity, higher = more binding, comparable within an allelic series)
binding signal (SIX6 [3]): 8.98 upbm affinity estimate (log intensity, higher = more binding, comparable within an allelic series)
binding signal (SIX6 [4]): 9.04 upbm affinity estimate (log intensity, higher = more binding, comparable within an allelic series)
binding signal (SIX6 [5]): 8.87 upbm affinity estimate (log intensity, higher = more binding, comparable within an allelic series)
binding signal (SIX6 [6]): 9.03 upbm affinity estimate (log intensity, higher = more binding, comparable within an allelic series)
binding signal (SIX6 [7]): 8.95 upbm affinity estimate (log intensity, higher = more binding, comparable within an allelic series)
binding signal (SIX6 [8]): 9.01 upbm affinity estimate (log intensity, higher = more binding, comparable within an allelic series)
binding signal (SIX6 [9]): 9.14 upbm affinity estimate (log intensity, higher = more binding, comparable within an allelic series)
binding signal (SIX6 [10]): 8.95 upbm affinity estimate (log intensity, higher = more binding, comparable within an allelic series)
binding signal (SIX6 [11]): 9.01 upbm affinity estimate (log intensity, higher = more binding, comparable within an allelic series)
binding signal (SIX6 [12]): 9 upbm affinity estimate (log intensity, higher = more binding, comparable within an allelic series)
binding signal (SIX6 [13]): 8.83 upbm affinity estimate (log intensity, higher = more binding, comparable within an allelic series)

GTATGATA
binding signal (SIX6 [1]): 11 upbm affinity estimate (log intensity, higher = more binding, comparable within an allelic series)
binding signal (SIX6 [2]): 10.5 upbm affinity estimate (log intensity, higher = more binding, comparable within an allelic series)
binding signal (SIX6 [3]): 11.1 upbm affinity estimate (log intensity, higher = more binding, comparable within an allelic series)
binding signal (SIX6 [4]): 10.1 upbm affinity estimate (log intensity, higher = more binding, comparable within an allelic series)
binding signal (SIX6 [5]): 10.6 upbm affinity estimate (log intensity, higher = more binding, comparable within an allelic series)
binding signal (SIX6 [6]): 11 upbm affinity estimate (log intensity, higher = more binding, comparable within an allelic series)
binding signal (SIX6 [7]): 10.5 upbm affinity estimate (log intensity, higher = more binding, comparable within an allelic series)
binding signal (SIX6 [8]): 11.2 upbm affinity estimate (log intensity, higher = more binding, comparable within an allelic series)
binding signal (SIX6 [9]): 11.2 upbm affinity estimate (log intensity, higher = more binding, comparable within an allelic series)
binding signal (SIX6 [10]): 11 upbm affinity estimate (log intensity, higher = more binding, comparable within an allelic series)
binding signal (SIX6 [11]): 10.9 upbm affinity estimate (log intensity, higher = more binding, comparable within an allelic series)
binding signal (SIX6 [12]): 11 upbm affinity estimate (log intensity, higher = more binding, comparable within an allelic series)
binding signal (SIX6 [13]): 10.9 upbm affinity estimate (log intensity, higher = more binding, comparable within an allelic series)

GTGTATCA
binding signal (SIX6 [1]): 11.5 upbm affinity estimate (log intensity, higher = more binding, comparable within an allelic series)
binding signal (SIX6 [2]): 10.5 upbm affinity estimate (log intensity, higher = more binding, comparable within an allelic series)
binding signal (SIX6 [3]): 11.4 upbm affinity estimate (log intensity, higher = more binding, comparable within an allelic series)
binding signal (SIX6 [4]): 9.86 upbm affinity estimate (log intensity, higher = more binding, comparable within an allelic series)
binding signal (SIX6 [5]): 10.9 upbm affinity estimate (log intensity, higher = more binding, comparable within an allelic series)
binding signal (SIX6 [6]): 11.2 upbm affinity estimate (log intensity, higher = more binding, comparable within an allelic series)
binding signal (SIX6 [7]): 10.5 upbm affinity estimate (log intensity, higher = more binding, comparable within an allelic series)
binding signal (SIX6 [8]): 11.5 upbm affinity estimate (log intensity, higher = more binding, comparable within an allelic series)
binding signal (SIX6 [9]): 11.4 upbm affinity estimate (log intensity, higher = more binding, comparable within an allelic series)
binding signal (SIX6 [10]): 11.4 upbm affinity estimate (log intensity, higher = more binding, comparable within an allelic series)
binding signal (SIX6 [11]): 11.2 upbm affinity estimate (log intensity, higher = more binding, comparable within an allelic series)
binding signal (SIX6 [12]): 11.3 upbm affinity estimate (log intensity, higher = more binding, comparable within an allelic series)
binding signal (SIX6 [13]): 11.2 upbm affinity estimate (log intensity, higher = more binding, comparable within an allelic series)

AGATATCA
binding signal (SIX6 [1]): 11.4 upbm affinity estimate (log intensity, higher = more binding, comparable within an allelic series)
binding signal (SIX6 [2]): 10.5 upbm affinity estimate (log intensity, higher = more binding, comparable within an allelic series)
binding signal (SIX6 [3]): 11.4 upbm affinity estimate (log intensity, higher = more binding, comparable within an allelic series)
binding signal (SIX6 [4]): 10.1 upbm affinity estimate (log intensity, higher = more binding, comparable within an allelic series)
binding signal (SIX6 [5]): 10.8 upbm affinity estimate (log intensity, higher = more binding, comparable within an allelic series)
binding signal (SIX6 [6]): 11 upbm affinity estimate (log intensity, higher = more binding, comparable within an allelic series)
binding signal (SIX6 [7]): 10.4 upbm affinity estimate (log intensity, higher = more binding, comparable within an allelic series)
binding signal (SIX6 [8]): 11.2 upbm affinity estimate (log intensity, higher = more binding, comparable within an allelic series)
binding signal (SIX6 [9]): 11.1 upbm affinity estimate (log intensity, higher = more binding, comparable within an allelic series)
binding signal (SIX6 [10]): 11.2 upbm affinity estimate (log intensity, higher = more binding, comparable within an allelic series)
binding signal (SIX6 [11]): 11.2 upbm affinity estimate (log intensity, higher = more binding, comparable within an allelic series)
binding signal (SIX6 [12]): 11 upbm affinity estimate (log intensity, higher = more binding, comparable within an allelic series)
binding signal (SIX6 [13]): 11.1 upbm affinity estimate (log intensity, higher = more binding, comparable within an allelic series)

ATATCATC
binding signal (SIX6 [1]): 11.3 upbm affinity estimate (log intensity, higher = more binding, comparable within an allelic series)
binding signal (SIX6 [2]): 10.5 upbm affinity estimate (log intensity, higher = more binding, comparable within an allelic series)
binding signal (SIX6 [3]): 11.2 upbm affinity estimate (log intensity, higher = more binding, comparable within an allelic series)
binding signal (SIX6 [4]): 10 upbm affinity estimate (log intensity, higher = more binding, comparable within an allelic series)
binding signal (SIX6 [5]): 10.8 upbm affinity estimate (log intensity, higher = more binding, comparable within an allelic series)
binding signal (SIX6 [6]): 11.1 upbm affinity estimate (log intensity, higher = more binding, comparable within an allelic series)
binding signal (SIX6 [7]): 10.5 upbm affinity estimate (log intensity, higher = more binding, comparable within an allelic series)
binding signal (SIX6 [8]): 11.3 upbm affinity estimate (log intensity, higher = more binding, comparable within an allelic series)
binding signal (SIX6 [9]): 11.3 upbm affinity estimate (log intensity, higher = more binding, comparable within an allelic series)
binding signal (SIX6 [10]): 11.2 upbm affinity estimate (log intensity, higher = more binding, comparable within an allelic series)
binding signal (SIX6 [11]): 11 upbm affinity estimate (log intensity, higher = more binding, comparable within an allelic series)
binding signal (SIX6 [12]): 11.1 upbm affinity estimate (log intensity, higher = more binding, comparable within an allelic series)
binding signal (SIX6 [13]): 11.1 upbm affinity estimate (log intensity, higher = more binding, comparable within an allelic series)
